Shown are actives, neighbours in structure and some others; about 2.8% of the full set was active somewhere.
D3 antag: qHTS of D3 Dopamine Receptor Antagonist: qHTS; 2.5% of 360,000 active; max response, negative = inhibition, %; D3R cells, DiscoveRx beta-arrestin luminescence, antagonist mode; active compounds read low; D(3) dopamine receptor (Homo sapiens), P35462; in the data active = max response below about -50%; inconclusive = no clear call, values can overlap the other calls; also: % is scaled to controls: 0 for no effect and ±100 for the full control effect
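Cells plated overnight at 1500 cells/well, then exposed to library compounds with dopamine controls for 90 minutes at 37 degrees C. DiscoveRx reagent added for 30–60 minutes at room temperature; luminescence read, quantitative HTS format.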
Giardia kill: Small Molecules that selectively kill Giardia lamblia: qHTS. Giardia lamblia trophozoite viability. activity change, % at 7.66 µM, hits read low. 0.15% of 340,000 active. AID 540267, 2011; in the data active = activity change below about -80%; inconclusive = between about -30% and that limit;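 also: parasites exposed to compound for two days anaerobically before the ATP read; % is scaled to controls: 0 for no effect and ±100 for the full control effect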
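Luminescence from cellular ATP indicates surviving trophozoites (100 cells/well) following 48 hrs anaerobic compound treatment at 37 deg C; signal develops 15-30 min at room temperature.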
B2AR arrestin: qHTS assay of beta-arrestin-biased ligands of beta2-adrenergic receptor. beta-arrestin recruitment to beta2AR, cell-based reporter. Potency, µM (doses to about 46.1 µM), for inactives: top-dose activation, usual class: activators. 0.02% of 330,000 active. AID 492947, 2010; active = well fitted activation curve with a large enough effect; inconclusive = small, poorly fitted or top-dose-only effect;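 also: potency is read from the fitted curve at half-maximal effect; 0% = DMSO controls and full agonism = EC100 isoproterenol or metaproterenol; nearly all actives have a fitted effect of over 65% in size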
Target sequence (P07550 whole entry, looked up): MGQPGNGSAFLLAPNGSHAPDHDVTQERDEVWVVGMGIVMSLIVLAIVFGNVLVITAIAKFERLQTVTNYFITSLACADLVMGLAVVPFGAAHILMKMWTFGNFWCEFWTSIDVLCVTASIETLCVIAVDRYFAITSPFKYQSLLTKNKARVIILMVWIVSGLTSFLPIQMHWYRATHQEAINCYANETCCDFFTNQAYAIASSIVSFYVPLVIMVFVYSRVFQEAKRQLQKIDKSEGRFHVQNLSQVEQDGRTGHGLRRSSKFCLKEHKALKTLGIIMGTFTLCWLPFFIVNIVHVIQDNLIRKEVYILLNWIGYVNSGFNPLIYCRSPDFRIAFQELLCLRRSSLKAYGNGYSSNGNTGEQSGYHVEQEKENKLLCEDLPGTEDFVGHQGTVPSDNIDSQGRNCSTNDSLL
D3 ag: qHTS of D3 Dopamine Receptor Agonist: qHTS; D(3) dopamine receptor (Homo sapiens), P35462; D3R DiscoveRx beta-arrestin cells, luminescence, 90 min; max activation, %; 0.58% of 410,000 active; AID 652048, 2013; in the data active = max activation above about 30%; also: 0% is about no effect
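Agonist-mode cell screen: cells plated at 1500/well and incubated overnight at 37 °C, then exposed to library compounds for 90 min at 37 °C. Detection reagent was added for 30–60 min at room temperature, and luminescence was read.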
* hit, by the source's call; ! = repeats disagree.

`COc1ccc(NC(=O)CN2CCC(n3c(C)nc4cc(F)ccc43)CC2)c(OC)c1` gave D3 antag -5.6, Giardia kill 3.9, B2AR arrestin 0.3% and D3 ag 131.8*.
Screening O=C(/C=C/c1ccccc1)c1ccc(NC2=NCCCS2)cc1 returned D3 antag -0.5, Giardia kill -5.8, B2AR arrestin -0.6% and D3 ag 16.6.
For O=C(C1=C[C@H](c2ccccc2)C[C@H](OCc2ccc(CO)cc2)O1)N1CCN(Cc2ccccc2)CC1 the results were D3 antag -50.2*, Giardia kill 2.0, B2AR arrestin 0.0% and D3 ag -35.5.
`COc1ccc(/C=N/NC(=O)CN2CCS(=O)(=O)CC2)cc1` gave D3 antag -52.4*, Giardia kill 11.9, B2AR arrestin 0.3% and D3 ag 1.7.
`CC(C)CCN(Cc1ccco1)C(=O)c1cc2c(Cl)nc3ccccc3c2s1` gave D3 ag 11.7.
Screening CCOc1ccc(NC(=O)NCCN2CCN(c3cccc(C)c3C)CC2)cc1 returned D3 antag -59.2*, Giardia kill 8.3, B2AR arrestin 0.0% and D3 ag 63.5*.
`Cc1cc2c(cc1[N+](=O)[O-])NC(CNC(C)C)CC2` (stereo not drawn) gave D3 antag -83.5*, Giardia kill -21.4, B2AR arrestin -0.7% and D3 ag -6.7.
For Cc1nn(C(C)C(=O)Nc2cccc(F)c2)c(=O)c2c1sc1ccccc12 (stereo not drawn) the results were D3 ag -9.9.
CCOc1ccc(NC(=O)CSc2oc(-c3cccs3)nc2S(=O)(=O)c2ccc(C)cc2)cc1 was read as D3 ag 7.2.
Screening CC(=O)N[C@@H](CC(=O)N[C@@H](CCC(=O)O)C(=O)O)C(=O)O returned D3 ag -6.3.
For CCN1CCN(Cc2ccc(NC(=O)c3cc(NC(=O)c4cc5cccc(OC)c5o4)cc(OC)c3)cc2C(F)(F)F)CC1 the results were D3 antag -58.1*, Giardia kill -23.1, B2AR arrestin -0.4% and D3 ag -9.9.
`Cc1ccc(N(CC(O)CN2CCCCC2)S(=O)(=O)c2ccccc2[N+](=O)[O-])cc1` (stereo not drawn) gave D3 antag -50.5*, Giardia kill 8.4, B2AR arrestin -0.6% and D3 ag -16.9.
CC1=C(SCc2ccccc2)C(=O)c2ccccc2C1=O was read as D3 antag -89.4*, Giardia kill 1.2 and D3 ag -15.1.
Cc1cc(C)c(C)c(S(=O)(=O)N(C)C2CCN(C)CC2)c1C was read as D3 antag -77.1*, Giardia kill 12.9, B2AR arrestin -0.2% and D3 ag -18.6.
Screening O=C(NC(=S)NNC(=O)c1ccccc1O)c1cccs1 returned D3 antag 0.9, Giardia kill -1.8, B2AR arrestin 0.0% and D3 ag 37.0*.
For COc1cc(NC(=S)NC(=O)CCc2ccccc2)cc(OC)c1 the results were D3 antag -52.5*, Giardia kill 20.6, B2AR arrestin 6.7% and D3 ag -11.6.
For O=C1C(Cl)=C(N2CCOCC2)C(=O)N1c1ccc(Br)cc1 the results were D3 antag -69.2*, Giardia kill -17.4, B2AR arrestin -0.6% and D3 ag -11.8.
For CCCCCCSc1cc(-c2nc3cc(C)ccn3c2NC2CCCCC2)ccc1OC the results were D3 antag 0.0, Giardia kill 29.5, B2AR arrestin 0.2% and D3 ag 11.6.
`CCOc1ccccc1NC(=O)CN1CCC(C(=O)c2ccc(F)cc2)CC1` gave D3 antag inconclusive, Giardia kill 6.4, B2AR arrestin -0.6% and D3 ag -27.4.
`O=C1C(=O)c2cccnc2-c2ncccc21` gave D3 antag -87.1* and D3 ag -13.1.
`COc1ccc(NC(=O)CN2CCN(c3ccccc3F)CC2)cc1` gave D3 antag -87.4*, Giardia kill -13.4, B2AR arrestin -1.9% and D3 ag -11.3.
COc1ccc(C(=O)C2CCCN(Cc3ccc(NC(C)=O)cc3)C2)cc1OC (stereo not drawn) was read as D3 antag -19.5, Giardia kill 25.0, B2AR arrestin -1.6% and D3 ag -8.0.
`C[C@@H]1CN([C@H](C)CO)S(=O)(=O)c2ccc(Br)cc2O[C@@H]1CN(C)Cc1ccc(C(=O)O)cc1` gave D3 antag -4.6 and D3 ag -2.0.
Screening CCC(C)[C@@H](NC(=O)OC(C)(C)C)c1nnc(S(=O)(=O)Cc2cccc(C)c2)o1 (stereo partly drawn) returned D3 antag -54.4*, Giardia kill 0.6, B2AR arrestin 0.4% and D3 ag -25.5.
O=C(N/N=C/c1ccc(OCc2ccccc2)cc1)c1cc[n+](Cc2ccccc2)cc1 was read as D3 antag -59.3*, Giardia kill -0.8, B2AR arrestin -0.4% and D3 ag -3.1.
For Cc1ccc(N2CCN(CC3CC=CCC3)CC2)cc1 (stereo not drawn) the results were D3 antag -141.4*, Giardia kill 0.2, B2AR arrestin -0.3% and D3 ag -39.1.
`Cc1ccc(S(=O)(=O)N2CCN(c3nc(-c4ccc(F)cc4)nc4cc(Cl)ccc34)CC2)cc1` gave Giardia kill -2.3.
`COC(=O)c1ccccc1NC(=O)CSc1nc2nc(C)cc(C)n2n1` gave D3 ag 5.7.
Cc1cccc(C)c1NC(=O)CN1CCN(C/C=C/c2ccccc2)CC1 was read as D3 antag inconclusive and D3 ag -1.5.
Screening Cc1onc(-c2ccccc2Cl)c1C(=O)NCc1ccccn1 returned D3 antag -58.1*, Giardia kill 3.2, B2AR arrestin -0.1% and D3 ag 1.6.
COCCNC(=O)C1(C(F)(F)F)C/C(=C/CCO)CCCO1 (stereo not drawn) was read as Giardia kill -14.5.
Screening Cc1cc(C)cc(NC(=O)Nc2c[nH]c(=O)[nH]c2=O)c1 returned D3 ag 10.2.
`CN(C)S(=O)(=O)c1cc(NC(=O)CN2CCN(c3ccccc3F)CC2)ccc1Cl` gave D3 antag -6.6, Giardia kill 2.2, B2AR arrestin 0.4% and D3 ag 49.3*.
For OC(COc1ccc2c(c1)OCO2)CN1CCN(c2ccccc2)CC1 (stereo not drawn) the results were D3 antag -63.3*, Giardia kill 31.1, B2AR arrestin 0.1% and D3 ag 13.8.
Screening Cc1ccc(C(=O)Nc2cccc(C(=O)N/N=C/c3ccc(O)cc3)c2)cc1 returned D3 antag -17.1, Giardia kill -21.3, B2AR arrestin -0.2% and D3 ag -19.4.
`CCn1cc(C(=O)OCC(=O)Nc2cc(OC)cc(OC)c2)c(=O)c2ccc(C)nc21` gave D3 ag 5.8.
